Assay results from PubChem BioAssay (NCI).
About 83,000 compounds went through this panel and 20% of them were active in at least one assay; those are over-represented in the sample as a whole.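 How to read the values: 0–100, growth inhibition (40 = 60% inhibited); 0, no net growth; -100 to 0, cell death (-40 = 40% of starting cells died; -100 = all dead).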 Unmarked numbers belong to inactive results. Active and inactive are the calls of the source.

system: A498 renal; assay: NCI-60 one-dose screen, 48 h (100 = growth as untreated, 0 = no growth, -100 = all killed); conditions: 10 µM unless noted
Method: Growth inhibition of the A498 human tumor cell line is measured as a screen for anti-cancer activity. Cells are grown in 96 well plates and exposed to the test compound for 48 hours. Compounds are tested at a single concentration, which is 10^-5 M for most compounds. The reported endpoint is percent growth (GI% or GIPRCNT), where numbers from 0 - 100% represent growth inhibition, and numbers from -100% - 0 represent cell death. For example, a value of 40 represents 60% growth inhibition. A value of 0 means no net growth occurred over the course of the experiment. A value of -40 indicates 40% of cells at the beginning of the experiment died by the end of the experiment. A value of -100 means all cells are dead at the end of the experiment.
NCI-60 Human Tumor Cell Lines Screen was performed using the standard one-dose NCI protocol, which is described in more detail at https://dtp.cancer.gov/discovery_development/nci-60/default.htm.
Compounds with GIPRCNT values below 10 were considered active. Activity score was based on GIPRCNT using the following formula: […]
Score is 0 for GIPRCNT values of 100 or above, 50 for GIPRCNT values of 0, and 100 for GIPRCNT values of -100.

SMILES	growth
COc1cc(-c2cc(=O)oc3cc(O)ccc23)cc(OC)c1OC	101%
CC(C)[N+](C)(CCOC(COc1ccccc1)COc1ccccc1)C(C)C	60%
COc1ccc(-c2nc(SCCC(C)C)nc(N/N=C(/C)c3ccc(C)cc3)c2C#N)cc1	99.4%
O=S(=O)(NCCNc1nccc(-c2c(-c3ccc(F)c(O)c3)nc3sccn23)n1)c1ccccc1	109%
COc1ccc(/C=C/C(=O)c2ccc(Nc3ncnc4ccccc34)cc2)cc1OC	77.6%
O=C(O)C(/C=C/c1ccco1)=N\Nc1nc(-c2ccc(Cl)cc2)cs1	65.2%
O=C(O)c1ccc[n+](CC(=O)N2CCN(c3cc4c(cc3F)c(=O)c(C(=O)O)cn4C3CC3)CC2)c1	98%
OC1(c2ccc(Cl)c(C(F)(F)F)c2)CCN(CCCC(c2ccc(F)cc2)c2ccc(F)cc2)CC1	-92.5% (active)
COc1ccccc1Nc1cc(O)c2c(=O)cc(-c3ccccc3)oc2c1	11.6%
N/C(=N\N=C\c1cc2ccccc2[nH]1)N/N=C/c1cc2ccccc2[nH]1	95.6%
Cc1ccc(-c2csc(/N=C3\C(=O)Nc4ccccc43)n2)cc1	5.79% (active)
Fc1ccc(C2CC(c3cccc(Nc4ccncc4)c3)=NN2c2ccc(Cl)cc2)cc1 (stereo not given)	78%
COc1ccccc1/C=N/NC1=NC2C(N1)N(C)C(=O)N2C (stereo not given)	97.4%
O=C(O)CCCCCCCCCCCCCCC(=O)O	76.9%
COc1ccc(Cn2nc(-c3cc(OC)c(OC)c(OC)c3)c3c2CCc2cnoc2-3)cc1OC	42.1%
[2H]C1([2H])NC([2H])([2H])C([2H])([2H])N(c2ccc(Nc3ncc4cc(C(=O)N(C)C)n(C5CCCC5)c4n3)nc2)C1([2H])[2H]	66.5%
CN1C(=O)N(C)[C@H]2NC(NN)=N[C@H]21	97.9%
O=S(=O)(NCCCNc1nccc(-c2c(-c3ccc(F)c(O)c3)nc3sccn23)n1)c1ccc(F)cc1	-10.9% (active)
CCc1nc(C)cn1C(=O)OCc1nc2nc(Cl)nc(N3CCOCC3)c2[nH]1	22.1%
O=C1NC(=S)NC(=O)C1=Cc1cn(Cc2ccccn2)c2ccccc12	-86.4% (active)

SMILES	growth
COC(=O)CCCCCCCCC1(C)C=CC(C(C)O)=CC1 (stereo not given)	96.1%
CN(C)CCCn1c2c(c3ccc(-c4ccn[nH]4)cc3c1=O)C(=O)c1ccccc1-2	52.4%
CCOC(=O)c1c(O)cc(-c2ccccc2)cc1-c1sc(N(C)Cc2ccccc2)nc1Cl	108%
S=c1[nH]cccc1-c1nnc2n1Nc1nc3ccccc3cc1CS2	111%
Clc1ccc(C2CC(c3cccc(Nc4ccncc4)c3)=NN2c2ccccc2)cc1 (stereo not given)	84%
Cc1nc2sc(C(=O)Nc3ccccc3)c(N)c2cc1C(=O)c1ccc(C(F)(F)F)cc1	5.8% (active)
CCOC(=O)c1ccc(Nc2ccnc(SCC(=O)c3ccc(C#N)cc3)n2)cc1	50.2%
COc1ccc(C(O)c2cc3c(N)c(C(=O)Nc4cccc(OC)c4)sc3nc2C)cc1 (stereo not given)	-17% (active)
Clc1cc(Cl)cc(N2N=C(c3cccc(Nc4ccncc4)c3)CC2c2ccccc2)c1 (stereo not given)	103%
COc1ccc(NS(=O)(=O)c2ccc(C)cc2)c([N+](=O)[O-])c1	80%
Cc1c([N+](=O)[O-])cc(C(C)(C)C)cc1[N+](=O)[O-]	93.8%
Nc1nc(N)nc(NCc2ccccc2)n1	105%
CNC(=O)c1c(NC(=O)c2ccc(C(C)C)cc2)sc2c(CN(C)C)c(O)ccc12	58.9%
CN1CCN(C(=O)OCc2nc3c(N4CCOCC4)nc(-c4ccccc4)nc3n2C)CC1	3.05% (active)
CS(=O)(=O)Nc1cc(-c2ccc3ncnc(Nc4ccc5[nH]ncc5c4)c3c2)cnc1Cl	24.5%
Brc1ccc(C2CC(c3cccc(Nc4ccncc4)c3)=NN2c2ccccc2)cc1 (stereo not given)	80.2%
CCN1C(=O)/C(=c2\sc3n(c2=O)NC2C(N=3)N(CC)C(=O)N2CC)c2ccccc21 (stereo not given)	-17.8% (active)
O=C(Nc1sc2c(c1C(=O)O)CCCC2)c1cccc(C(F)(F)F)c1	95.2%
CC1(c2ccccc2)NC(=O)N(CC(=O)Nc2cccc(I)c2)C1=O (stereo not given)	70.5%
FC(F)(F)c1cccc(Oc2ccc(Nc3ncnc4ccc(OCCCN5CCOCC5)cc34)cc2Cl)c1	63.1%
